# The list is not random: actives were taken first. Their share in the collection is about 3.2%.
# esBAF inh: SWI/SNF esBAF complex inhibition | mouse ES cells, Bmi1-luciferase knock-in reporter, 24 h; 100% = twice the neutral-well signal | reporter increase, % at 12.5 µM | actives 2% (n = 350,000); in the data active = activation above about 40%; inconclusive = no clear call, values can overlap the other calls;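 also: a rise in the Bmi1 reporter signal indicates esBAF inhibition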
# CDK5 p35 inh: CDK5/p35 (human) kinase inhibition. Q00535+Q15078. Recombinant CDK5/p35, ADP-Glo luminescence, 60 min. inhibition, % at 10 µM. actives 0.01% (n = 330,000). AID 488839;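 active = highest replicate inhibition of at least 50% and at least 75% of replicates reaching 50%; inconclusive = only one of the two criteria met; inactive = both criteria failed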
# Target sequence (Q00535 whole entry, looked up): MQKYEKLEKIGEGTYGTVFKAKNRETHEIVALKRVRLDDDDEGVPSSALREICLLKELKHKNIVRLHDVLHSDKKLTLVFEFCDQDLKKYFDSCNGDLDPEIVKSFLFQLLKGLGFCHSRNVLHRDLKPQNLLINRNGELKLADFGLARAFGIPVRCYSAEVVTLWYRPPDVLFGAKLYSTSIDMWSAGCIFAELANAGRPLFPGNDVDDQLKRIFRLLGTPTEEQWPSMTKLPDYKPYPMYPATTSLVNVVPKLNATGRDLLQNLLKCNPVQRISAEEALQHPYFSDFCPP
# Target sequence (Q15078 whole entry, looked up): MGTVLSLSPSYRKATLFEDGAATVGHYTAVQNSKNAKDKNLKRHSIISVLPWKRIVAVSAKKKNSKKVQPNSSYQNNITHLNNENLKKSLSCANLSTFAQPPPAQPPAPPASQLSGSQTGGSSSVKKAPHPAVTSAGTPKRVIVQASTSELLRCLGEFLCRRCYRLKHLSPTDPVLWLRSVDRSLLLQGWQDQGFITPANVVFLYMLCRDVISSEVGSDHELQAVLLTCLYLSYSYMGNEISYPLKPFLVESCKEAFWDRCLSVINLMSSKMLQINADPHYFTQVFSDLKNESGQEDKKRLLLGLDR
# dFosB act: enhances mouse delta FosB homodimer DNA binding; AID 493131; purified delta FosB, TAMRA-CDK5 oligo fluorescence polarization; percent of positive-control signal above neutral wells; activation, % at 25 µM; actives 0.99% (n = 340,000);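 active = mean activation above about 17%, with every replicate also reaching it, limit read from the data, passing the limit was not always enough; inconclusive = only one of the two conditions met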
# Dyrk1A ADPGlo: inhibitors of rat Dyrk1A kinase; actives 0.43% (n = 310,000); Q63470; AID 504441; ADP-Glo luminescence, NFATc1 peptide; inhibition, % at 12.5 µM; in the data active = inhibition above about 50%
# SMARCA2 activ: SMARCA2 function activation, primary screen; MG213 cells, MMTV-luciferase reporter, dexamethasone, overnight; activation, % at 9.1 µM; actives 1% (n = 370,000); AID 652017; in the data active = activation above about 7.8%
# Rtt109 Vps75: blocks Candida albicans Rtt109/Vps75 acetyltransferase activity | purified Rtt109/Vps75, ThioGlo CoA-SH fluorescence, 4 h | inhibition, % at 34.9 µM | actives 0.16% (n = 330,000);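 active = inhibition of at least 50% in every replicate; inconclusive = best replicate reaches 50% inhibition but some replicates fall short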
# Numbers stand for hits; . = inactive; ? = inconclusive; / = not tested or not shown.
SMILES,esBAF inh,CDK5 p35 inh,dFosB act,Dyrk1A ADPGlo,SMARCA2 activ,Rtt109 Vps75
CCCN1CCC(=NNC(=O)c2ccc(Br)o2)CC1,.,.,.,.,.,.
O=[N+]([O-])c1ccc(NN=Cc2ccc3c(c2)OCO3)nc1,93,.,.,.,.,.
CCCCOC(=O)Nc1ccc(C(=O)OC)cc1,79,.,.,.,.,.
COc1ccc2cc3c(N)c(C(=O)NCc4ccco4)sc3nc2c1,72,.,.,.,.,.
CC(C)NC(=O)Nc1ccc2c(c1)CC(=O)N([C@@H](C)CO)C[C@@H](C)[C@H](CN(C)S(C)(=O)=O)O2,.,/,/,/,/,/
C[C@@H]1CN([C@@H](C)CO)C(=O)c2c(c3ccccc3n2C)-c2ccccc2CO[C@H]1CN(C)C(=O)[C@H]1CCCN1C,.,/,/,/,/,/
CNC[C@H]1Oc2ccc(NC(=O)Nc3ccc4c(c3)OCO4)cc2CC(=O)N([C@@H](C)CO)C[C@H]1C,.,/,/,/,/,/
C[C@H]1CN([C@@H](C)CO)C(=O)Cc2cc(NC(=O)Nc3ccc4c(c3)OCO4)ccc2O[C@@H]1CN(C)Cc1ccccc1,48.0,/,/,/,/,/
N#Cc1ccc(S(=O)(=O)N2CCc3[nH]c4ccc(F)cc4c3C2)cc1,.,.,.,.,.,54
COc1ccc(S(=O)(=O)Nc2ccc3c(c2)CC(=O)N([C@@H](C)CO)C[C@H](C)[C@@H](CN(C)Cc2ccc(Cl)c(Cl)c2)O3)cc1,.,/,/,/,/,/
C[C@H](CO)N1C[C@H](C)[C@@H](CN(C)S(=O)(=O)c2cn(C)cn2)OCCCC[C@H](C)Oc2ccc(NC(=O)Nc3ccc4c(c3)OCO4)cc2C1=O,44,/,/,/,/,/
CCc1ccc(-c2cc(N)n(-c3ccccc3)n2)cc1,68,.,.,.,.,.
COc1ccc(Nc2nc(C)c3ccccc3n2)cc1,75,.,.,.,.,.
COc1ccc(Cc2nnc(NC(=O)C(C)C)s2)cc1,.,.,.,.,.,.
O=C(NCCc1ccccc1)c1ccc(-c2cccnc2)c2ccoc12,44,/,/,/,.,/
Cc1ccc(NC(=O)NC(=O)CN2CCC(C(N)=O)CC2)c(C)c1,43,.,.,.,.,.
CCCCCCOC(=O)Cc1c(C)nc(N)[nH]c1=O,.,.,.,.,.,.
CO[C@H]1CN(C)C(=O)c2ccc(NS(=O)(=O)c3cn(C)cn3)cc2OC[C@H](C)N(Cc2cccc(F)c2)C[C@H]1C,.,/,/,/,/,/
Cc1ccc(S(=O)(=O)NCc2ccccc2)cc1C(=O)N1CC(C)CC(C)C1 (stereo unspecified),.,.,.,/,.,.
CN(C)CC(=O)N[C@@H]1CC[C@H](CCNS(=O)(=O)c2ccccc2)O[C@@H]1CO,.,/,/,/,/,/
CN(C)C(=O)C[C@H]1C[C@H]2c3cc(NC(=O)C4CCC4)ccc3O[C@H]2[C@@H](CO)O1,.,/,/,/,/,/
CCc1cc2c(=O)c(-c3nc4ccccc4[nH]3)coc2cc1OC(=O)N1CCOCC1,68.2,.,.,.,.,.
O=C(NC(C(=O)O)c1ccccc1)c1ccccc1 (stereo unspecified),.,.,.,.,.,.
CC(=O)Nc1ccc(N/C(=N\S(=O)(=O)c2ccccc2)c2ccccc2)cc1,.,.,.,.,.,.
CO[C@H]1CN(C)C(=O)c2cc(NC(=O)Nc3cc(F)ccc3F)ccc2OC[C@@H](C)N(C(=O)c2cnccn2)C[C@H]1C,.,/,/,/,/,/
SMILES,esBAF inh,CDK5 p35 inh,dFosB act,Dyrk1A ADPGlo,SMARCA2 activ,Rtt109 Vps75
c1ccc(-n2ncc3c(NCc4ccco4)ncnc32)cc1,57,.,.,.,.,.
COCCNC(=O)C[C@H]1CC[C@@H]2[C@H](COC[C@@H](O)CN2S(=O)(=O)c2ccccc2C)O1,.,/,/,/,/,/
NC1=NC(=O)/C(=C/c2cccc(-c3ccc(S(N)(=O)=O)cc3)c2)S1,.,.,59.8,.,.,.
CN1C[C@H]2[C@@H](c3ccccc31)[C@H](CO)N2C(=O)C1CCCCC1,.,/,/,/,/,/
Cc1ccc(C(=O)Nc2ccc(N3CCOCC3)cc2)cc1,56,.,.,.,.,.
C[C@@H]1CN([C@@H](C)CO)C(=O)c2cc(C#Cc3ccccn3)cnc2O[C@@H]1CN(C)CC1CCCC1,.,/,/,/,/,/
CCOc1ccc(NC(=O)c2ccc(CC)s2)c([N+](=O)[O-])c1,50.0,.,.,/,.,.
CCCn1cnc2c(cnn2-c2ccc(F)cc2)c1=O,52,.,.,.,.,.
O=C(Nc1ccccn1)c1ccc2c(c1)OCO2,/,.,.,.,.,.
COc1ccc(-n2c(C)cc(C(=O)NC3CCCCC3)c2C)cc1,53.7,.,.,.,.,.
O=C(NC1CC(=O)c2sccc21)c1ccc(Cl)cc1Cl (stereo unspecified),43,.,.,.,.,.
C[C@H]1CN([C@@H](C)CO)C(=O)Cc2cc(NC(=O)Cc3cn(C)c4ccccc34)ccc2O[C@@H]1CN(C)S(=O)(=O)c1cccs1,.,/,/,/,/,/
Cc1cc(Cl)ccc1NC(=O)c1ccc2c(c1)OCO2,77,.,.,.,.,.
CO[C@@H]1CN(C)C(=O)c2cc(NC(=O)c3ccccc3F)ccc2OC[C@@H](C)N(C)C[C@@H]1C,.,/,/,/,/,/
Cc1ccc(S(=O)(=O)Nc2ccc3c(c2)C(=O)N([C@@H](C)CO)C[C@@H](C)[C@@H](CN(C)S(C)(=O)=O)OCCCC[C@@H](C)O3)cc1,.,/,/,/,/,/
Cc1cc(NC(=O)OC2CCCCC2)ccc1[N+](=O)[O-],67,.,.,.,.,.
CO[C@@H]1CN(C)C(=O)c2ccc(NS(C)(=O)=O)cc2OC[C@@H](C)N(Cc2ccccc2)C[C@@H]1C,.,/,/,/,/,/
CO[C@@H]1CN(C)C(=O)c2cc(NS(C)(=O)=O)ccc2OC[C@H](C)N(C)C[C@H]1C,.,/,/,/,/,/
CCc1ccc2cc(C)cc(C)c2n1,.,/,/,/,.,/
S=C(NCc1ccccc1)Nc1ccc2ccccc2c1,80.5,.,.,.,.,.
O=C(O)c1cccc(NC(=S)NC(=O)c2ccc3ccccc3c2)c1,/,.,.,.,.,.
Cc1cccc(NC(=O)CSc2nc(N)c(NC(=O)c3cccs3)c(=O)[nH]2)c1,.,.,.,.,.,.
COc1ccccc1S(=O)(=O)N[C@H]1CC[C@@H](CC(=O)N2CCN(C)CC2)O[C@@H]1CO,.,/,/,/,/,/
O=C(Cc1ccccn1)N[C@H]1C=C[C@@H](CC(=O)N2CCCCC2)O[C@H]1CO,.,/,/,/,/,/
COc1ccc2nc(NC(=O)c3ccc(F)cc3)sc2c1,55,.,.,.,.,.
O=C(N/N=C/c1cccc([N+](=O)[O-])c1)C1CC1c1ccccc1 (stereo unspecified),.,.,?,.,9.1,.
CCOC(=O)C1=C(COC(=O)c2cccc(N(C)C)c2)NC(=O)NC1C (stereo unspecified),60,.,.,.,.,.
CCN(CC)c1ccc2cc(C(=O)Nc3ccccn3)c(=O)oc2c1,49,.,.,.,.,.

# Compound activity deposited in PubChem BioAssay by several laboratories.
